# A selection: hits, their analogues and other compounds. The true share with any hit is near 2.4%.
# D2 ag-1 – Beta-Arrestin HTS for Positive Allosteric Modulators of the Human D2 Dopamine Receptor: Agonists | 360,000 compounds, 0.084% hits | DiscoveRx PathHunter D2 beta-arrestin, luminescence, 90 min; 100% = 57 uM dopamine signal | D(2) dopamine receptor (Homo sapiens), P14416 | AID 624465, 2012 | activation, % (test concentration not listed); in the data active = activation above about 40%; inconclusive = between about 15% and that limit
#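 DiscoveRx PathHunter D2 beta-arrestin cells (2,100/well) attached overnight, then compound-stimulated 90 min at 37 C in HBSS/10 mM HEPES/0.1% Tween-20 buffer; beta-galactosidase complementation read by luminescence after 1 h at ambient temperature. Dopamine 57 uM final (EC100) as control.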
# D2 PAM-1 – Beta-Arrestin HTS for Positive Allosteric Modulators of the Human D2 Dopamine Receptor: Potentiators. D(2) dopamine receptor (Homo sapiens), P14416. DiscoveRx D2 beta-arrestin cells, luminescence, 90 min; 100% = 57 uM dopamine signal. potentiation, % (concentration not given with the values). 360,000 compounds, 0.23% hits. AID 624464, 2012; in the data active = potentiation above about 50%; inconclusive = mostly about 30% to 49%
#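 PathHunter beta-arrestin assay in DiscoveRx D2 cells. Compounds were added with an EC20 of dopamine (50 nM final) for 90 min at 37 deg C. Luminescence was read 1 h after detection reagent, with 57 uM dopamine as the EC100 control.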
# D2 antag – HTS Assay for Allosteric Antagonists of the Human D2 Dopamine Receptor: Primary Screen for Antagonists. HEK293 TREx D2 cells, calcium flux, dopamine EC80. inhibition, % at 10 µM. 340,000 compounds, 2% hits; in the data active = inhibition above about 30%; inactive = below that, where a call was filed; also: 0% is about no effect
#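 Inhibition of EC80 dopamine-driven calcium flux, recorded kinetically, defines activity here; cells are a tetracycline-induced HEK293 T-REx line expressing force-coupled D2.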
# D2 PAM-2 – HTS Assay for Positive Allosteric Modulators of the Human D2 Dopamine Receptor: Primary Screen for Potentiators | D(2) dopamine receptor (Homo sapiens), P14416 | HEK293 T-REx D2, calcium flux, EC20 dopamine potentiation | potentiation, % at 10 µM | 340,000 compounds, 0.34% hits | AID 485347, 2010;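 active = potentiation over 3 SD above the plate norm, cut at about 30% in these data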; also: 0% is about no effect
#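 Using a no-wash calcium dye in inducible, force-coupled HEK293 Trex cells expressing D2, we tracked fluorescence each second for 180 s after compound, then for 180 s after EC20 dopamine to detect augmented signalling.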
# D2 ag-2 – HTS Assay for Allosteric Agonists of the Human D2 Dopamine Receptor: Primary Screen for Agonists. AID 485358, 2010. HEK293 T-REx D2 cells, calcium flux agonist mode. 340,000 compounds, 0.53% hits. activation, % at 2 µM;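 active = activation over 3 SD above normal in the single-dose calcium agonist read, cut at about 30% in these data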; also: 0% is about no effect
#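 Tetracycline-induced HEK293 T-REx cells with force-coupled D2 receptor, plated overnight at 30 C, loaded with no-wash calcium dye. After a 10 s baseline, compound was pin-added and calcium flux read kinetically for 180 s; calcium rises flagged agonists.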
# D3 arrestin ag – qHTS of D3 Dopamine Receptor Agonist: D3 Dopamine Receptor B-arrestin Agonist Confirmatory Assay | shares compounds with D2 ag-2 | Potency, µM (series often up to 76.9 µM), without a hit: at the top dose activation, usual class: activators | DiscoveRx D3 beta-arrestin cells, luminescence, 90 min | 2,300 compounds, 4% hits | AID 720506, 2013;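 also: potency is read from the fitted curve at half-maximal effect; 100% = dopamine control response; nearly all actives have a fitted effect of over 70% in size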
# Target sequence (P35462 whole entry, looked up): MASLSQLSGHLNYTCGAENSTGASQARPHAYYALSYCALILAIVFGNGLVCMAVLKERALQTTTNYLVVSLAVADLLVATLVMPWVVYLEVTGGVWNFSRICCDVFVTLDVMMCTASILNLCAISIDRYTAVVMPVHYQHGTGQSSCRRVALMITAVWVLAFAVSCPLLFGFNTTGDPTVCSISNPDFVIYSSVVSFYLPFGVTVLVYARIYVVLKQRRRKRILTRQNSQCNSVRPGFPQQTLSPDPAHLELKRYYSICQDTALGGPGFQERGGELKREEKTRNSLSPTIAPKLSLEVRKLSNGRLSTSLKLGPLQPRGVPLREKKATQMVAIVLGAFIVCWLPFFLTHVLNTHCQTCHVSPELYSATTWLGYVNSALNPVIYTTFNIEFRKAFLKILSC
# D2 ag-3 – qHTS of D3 Dopamine Receptor Agonist: D2 Dopamine Receptor B-arrestin Agonist Counterscreen. shares compounds with D2 ag-2. DiscoveRx PathHunter D2 beta-arrestin, luminescence, 90 min; response scale: percent relative to full dopamine signal. Potency, µM (doses to about 76.9 µM), for inactives: top-dose activation, most hits filed as activators. 2,300 compounds, 5.9% hits. AID 720507, 2013; also: potency is read from the fitted curve at half-maximal effect; % of control where 0% means no effect; nearly all actives have a fitted effect of over 70% in size
# The depositor's hits bear a star; ? = inconclusive; . = no result shown. Unless noted, calls follow the shape of the dose curve; as a rule, active = well fitted activation curve with a large enough effect; inconclusive = small, poorly fitted or top-dose-only effect; inactive = flat fitted curve, though single readings scatter.
SMILES,D2 ag-1,D2 PAM-1,D2 antag,D2 PAM-2,D2 ag-2,D3 arrestin ag,D2 ag-3
CCN1CCc2nc(N)sc2C1,6,5,35*,-15,68*,22%,16%
COc1ccc(CCNC(=O)CSC2=NS(=O)(=O)c3ccccc3N2)cc1OC,0,-17,-3,3,0,.,.
O=C(Nc1ccc2nc(SCC(=O)N3CCOCC3)sc2c1)c1ccccc1Cl,.,.,.,-4,0,.,.
CC(C)c1ccc(NC2CCCN(C(=O)c3cccnc3)C2)cc1 (stereo not given),-1,-1,16,-7,1,.,.
C=CCC1Cc2c(cccc2[N+](=O)[O-])C(CC=C)N1 (stereo not given),?,?,36*,-13,50*,?,22µM*
COc1ccc([C@H](C)NC[C@H](O)c2ccc(O)c(NC=O)c2)cc1,-3,-17,4,-5,33*,-1%,0%
Cc1nnc(C)n1/N=C/c1ccc(O)cc1,0,-6,-4,2,0,.,.
CN(c1ccc(C(=O)NCC2CCCO2)cc1)S(=O)(=O)c1ccc(Cl)cc1 (stereo not given),0,-13,.,.,.,.,.
COc1ccc(C2C=C(c3ccccc3)Nc3nnnn32)cc1 (stereo not given),1,-11,.,4,.,-6%,-3%
O=C(Nc1cccc2ccccc12)N1CC=C(c2ccccc2)CC1,-1,-2,-8,-20,34*,?,19%
CCNC(=S)NNC(=O)c1ccccc1OC(F)F,-1,-12,33*,-22,26,-23%,-4%
Cc1ccccc1C(=O)Nc1cccc(OCc2cc(=O)n3cccc(C)c3n2)c1,.,.,.,-11,1,.,.
O=C(Nc1ccc(O)cc1)c1ccccc1OCc1ccccc1,2,0,0,14,1,.,.
O=C(CN1CCN(c2ccccn2)CC1)Nc1ccccc1F,9,6,57*,-15,73*,29%,28%
Cc1ccsc1CN(C(=O)c1ccc(OCC(C)C)cc1)C1CCS(=O)(=O)C1 (stereo not given),.,.,.,12,.,.,.
Cc1cccc(N2C(=O)CSC23C(=O)N(Cc2cccc(C(F)(F)F)c2)c2ccccc23)c1 (stereo not given),.,.,.,.,0,.,.
CC1(c2ccccc2Cl)NC(=O)N(CC(=O)Nc2ccc(N3CCOCC3)cc2)C1=O (stereo not given),0,0,.,.,.,.,.
Cc1ccc(NC(=O)CCN2CCN(CCO)CC2)cc1C,.,.,.,-2,-1,.,.
O=C1CSC(=Nc2ccccc2)N1Cc1ccccc1,2,-7,.,.,.,-5%,-1%
CCN(CC)c1cc2c(cc1F)c(=O)c(S(=O)(=O)c1cccc(C)c1)cn2C,.,.,.,6,0,.,.
CCOC(=O)c1ccc(-c2c(-c3ccc(OC)cc3)oc(=O)c3cc(OC)c(OC)cc23)cc1F,1,3,.,.,.,-3%,-1%
CCn1c(=O)cc(SCC(=O)NCCN2CCN(Cc3ccccc3)CC2)c2ccccc21,4,-16,18,-22,44*,-9%,11%
COc1ccc(-c2nc(CN3CCN(C(=O)c4ccco4)CC3)c(C)o2)c(OC)c1C,46*,?,92*,-24,102*,?,?
Cc1cccc(-n2c(=O)c3c(c4cc(C)ccc4n3C)n(CC(=O)NCCC3=CCCCC3)c2=O)c1,.,.,.,7,0,.,.
CC(=O)CCc1ccc(OCC(O)CNCCOc2ccc(C)cc2)cc1 (stereo not given),6,-7,61*,-26,66*,?,?
SMILES,D2 ag-1,D2 PAM-1,D2 antag,D2 PAM-2,D2 ag-2,D3 arrestin ag,D2 ag-3
CCCc1cc(=O)n2[nH]c(C)c(-c3ccccc3)c2n1,-8,-39,.,.,.,.,.
COc1cc(OC)cc(-c2nc3nc(C)c(CCC(=O)Nc4cc(C)cc(C)c4)c(C)n3n2)c1,.,.,.,2,0,.,.
O=C(c1ccc(N2CCCC2=O)cc1)N1CCN(c2ccccc2F)CC1,5,-15,6,-17,55*,?,12%
O=C(NCCCN1CCCC1=O)c1cc(NS(=O)(=O)c2ccc(F)cc2)cc(NS(=O)(=O)c2ccc(F)cc2)c1,-1,-10,-1,-2,0,.,.
O=[N+]([O-])c1cc(/C=N/N/C(=N/c2ccccn2)c2ccccn2)ccc1O,-2,-23,-6,-9,29,-25%,-13%
COc1cc(/C=C(/C#N)c2nc3ccccc3[nH]2)ccc1OCC(=O)Nc1ccccc1C,-8,9,-3,6,22,.,.
O=[N+]([O-])c1cccc(-c2nnc(C34CC5CC(CC(C5)C3)C4)o2)c1,-3,-6,-7,-6,0,.,.
CCCn1c(/C=C/c2ccco2)nc2ccccc21,3,-14,-5,-4,10,0%,8%
CCOC(=O)C(=O)Nc1ccc(S(=O)(=O)Nc2nccc(C)n2)cc1,-4,-5,.,.,.,.,.
CN(C)S(=O)(=O)c1ccc(C(=O)NCCSc2c(-c3ccc(Br)cc3)[nH]c3ccccc23)cc1,.,.,.,2,0,.,.
Cc1noc(C)c1C(=O)N1CCN(c2ccccc2O)CC1,-6,-20,-6,-1,0,7%,-1%
COc1ccc(CC(=O)NC(C)(C)CC(C)=O)cc1OC,-2,0,-11,5,0,.,.

# Assay outcomes from PubChem BioAssay.
